# Results published in PubChem BioAssay AID651551 (Sanford-Burnham Center for Chemical Genomics, 2012).
# Assay: GAPDH versus PEG-3 reporter suppression – cell-based, luminescence, counter-screen for PEG-3 promoter inhibitor project, SAR follow-up (AID 651551)
# Settings: HeLa PEG-Prom / GAPDH luciferase reporter, 6 or 24 h, run 1, 6 h; at 99 µM (top of the series)
row,Compound,inhibition % (higher = more inhibition)
1,COc1ccc(-n2nc(C(=O)NCC(=O)Nc3cccc(OC)c3)c3ccccc3c2=O)cc1,31.1%
2,Cc1cc(NC(=O)c2cccc(C)c2C)n(-c2nc3ccccc3[nH]2)n1,13.7%
3,COc1ccc(-n2nc(C(=O)NCC(=O)Nc3ccc(OC)c(OC)c3)c3ccccc3c2=O)cc1,69.4%
4,COCCCNC(=O)c1ccc(Cn2c(=O)c3ccccc3n(Cc3ccccc3C#N)c2=O)cc1,25.3%
5,CCCn1nc(C(=O)Nc2nc3ccccc3s2)c2ccccc2c1=O,42.8%
6,Cc1nc(NC(=O)c2ccccc2)sc1-c1csc(Nc2ccccc2Cl)n1,32%
7,Cc1nc(NC(=O)c2ccccc2)sc1-c1csc(Nc2cccc(Cl)c2C)n1,27%
8,Cc1cc(NC(=O)c2ccccc2C)n(-c2nc3ccccc3[nH]2)n1,44.4%
9,CCn1nc(C(=O)Nc2nc(-c3ccccn3)cs2)c2ccccc2c1=O,38.3%
10,CCCn1nc(C(=O)Nc2nc(-c3ccccn3)cs2)c2ccccc2c1=O,81.9%
11,COc1ccc(Cl)cc1Nc1nc(-c2sc(NC(=O)c3ccccc3)nc2C)cs1,44.4%
12,COc1ccccc1Nc1nc(-c2sc(NC(=O)c3ccco3)nc2C)cs1,51%
13,Cc1cc(NC(=O)c2ccccc2)n(-c2nc3ccccc3n2C)n1,28.6%
14,O=C(Nc1nccs1)c1nn(-c2ccccc2)c(=O)c2ccccc12,28%
15,CCCn1nc(C(=O)Nc2nc(-c3ccncc3)cs2)c2ccccc2c1=O,44.4%
16,O=C(Nc1nc(-c2ccccc2)cs1)c1nn(-c2ccccc2)c(=O)c2ccccc12,32.8%
17,COc1ccc(-n2nc(C(=O)NCC(=O)Nc3cc(OC)c(OC)c(OC)c3)c3ccccc3c2=O)cc1OC,29.5%
